From PubChem BioAssay
FUS suppressor: suppressors of FUS proteinopathy in yeast. S. cerevisiae FUS-expressing, growth rescue, OD600, 24 h. Potency, µM (highest dose often 76.6 µM), usual class: activators. hit rate 0.24% among 390,000. AID 1347120; also: nearly all actives have a fitted effect of over 55% in size
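Cultures pregrown in 2.5% raffinose medium are shifted to minimal medium containing 2% galactose to express toxic FUS. Compounds are tested at several concentrations. After 24hr at 30C, growth is quantified at 600 nm absorbance.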
aSyn yeast inh: rescues yeast growth from alpha-synuclein toxicity | Yeast expressing alpha-synuclein, growth rescue, BacTiter-Glo, 24 h | Potency, µM (titrated, usually from 46.1 µM), most hits filed as activators | hit rate 0.14% among 370,000; also: nearly all actives have a fitted effect of over 65% in size
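Rescue of yeast growth: cells expressing toxic alpha-synuclein, induced in galactose at OD600 0.02, incubated with compound 24 h at 30 C. ATP luminescence quantified growth; inhibitors of toxicity appear as activators.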
TDP-43 yeast inh: inhibitors of TDP-43 toxicity in yeast; TDP-43 expressing yeast growth rescue, BacTiter-Glo, 24 h; Potency, µM (series often up to 46.1 µM), hits mostly activators; hit rate 1.8% among 410,000; also: nearly all actives have a fitted effect of over 50% in size
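In this qHTS, compounds that restore growth of yeast expressing TDP-43 appear as activators. Cells (OD600=0.02, galactose medium, raffinose-pregrown) are incubated with compound 24 hr at 30 deg C and growth is quantified by BacTiter-Glo.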
Abeta yeast res: A-beta toxicity reversal in yeast; yeast expressing A-beta42, growth rescue, OD600, 48 h; response scale: 0% DMSO, 100% iron-clioquinol control; Potency, µM (top dose mostly 46.1 µM), hits mostly activators; hit rate 0.063% among 410,000; AID 1347071; also: nearly all actives have a fitted effect of over 55% in size
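Yeast A-beta toxicity model in growth medium with pinned compounds, 48 h at 30 C; growth read as absorbance at 600 nm. Normalized to FeCl3/clioquinol equimolar mix (positive) and DMSO (negative).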
Hits are given with their value; – = inactive; ? = inconclusive; · = no result given; [ ] = another dose, or the depositor's remark. Compounds with a hit are over-represented: about 2.1% of the library has one in this group of screens. Calls follow the shape of the dose curve; as a rule, active = well fitted curve in the direction sought with a large enough effect; inconclusive = small, poorly fitted or top-dose-only effect, or another doubt; inactive = no such curve, though single readings can be large; an effect the other way counts as inactive or inconclusive.

SMILES	FUS suppressor	aSyn yeast inh	TDP-43 yeast inh	Abeta yeast res
CCc1ccc2[nH]c(=O)c(CN(Cc3ccco3)Cc3nnnn3Cc3ccco3)cc2c1	·	–	·	·
Cc1ccc(-c2cc(=O)[nH][nH]2)c(C)c1	–	–	–	–
COc1ccc(-c2ccc(=O)n(Cc3cccc([N+](=O)[O-])c3)n2)cc1	–	–	18µM	·
COc1cccc(C(O)c2nc(-c3cc4ccccc4o3)cs2)c1 (stereo unspecified)	–	?	20µM	–
COc1ccc(CNS(=O)(=O)c2cc(C(=O)Nc3cc(Cl)cc(Cl)c3)ccc2F)cc1	–	·	14.1µM	–
Clc1ccc(CSc2nnc(-c3c[nH]c4ccccc34)o2)cc1	–	–	–	–
C=C(C)CNC(=S)NN=C1c2ccccc2-c2ccccc21	–	–	–	–
Cc1ccc(Nc2c(N)c(=O)oc3ccccc23)cc1	–	–	14.1µM	–
CC(=O)/C(CN1CCCCC1)=N\O	–	–	–	–
CCOC(=O)c1c(C)sc(-c2c(-c3ccc4c(c3)OCCO4)[nH]c3c2c(=O)[nH]c(=O)n3C)c1O	–	·	–	–
Cn1c(=O)c(S(=O)(=O)C(C)(C)C)c(O)c2ccccc21	·	–	2.8µM	–
CN(CC(=O)Nc1ccccc1)CC(=O)Nc1ccccc1Cl	–	–	–	–
CCOC(=O)c1cnc(SC2CCc3ccccc3C2=O)nc1N (stereo unspecified)	?	–	20µM	–
COC(=O)C1=C(C(=O)OC)SC(=C2C(=S)C(C)(C)N(C(=O)C(C)C)c3ccccc32)S1	–	?	3.2µM	–
COc1cccc(CNS(=O)(=O)/C=C/c2ccc3c(c2)OCO3)c1	–	–	15.8µM	–
C1NNCC12CNNC2	·	–	·	·
CCC1CCCCN1CCCNC(=O)c1ccc2c(c1)N(Cc1ccccc1F)C(=O)c1ccccc1S2(=O)=O (stereo unspecified)	?	·	–	–
C[n+]1ccc(/C=C/c2cc[n+](C)c3ccccc23)c2ccccc21	·	–	·	·
O=C(Nc1cccc(-c2nc3cccnc3s2)c1)c1ccco1	–	–	10µM	–
COc1ccccc1-c1csc(C(O)c2ccc(F)cc2)n1 (stereo unspecified)	–	–	?	–
CCOC(=O)c1[nH]c(C)c(CCC(=O)Nc2cc(Cl)c(OC)cc2OC)c1C	–	·	–[9.22 µM]	–
Cc1ccc2c(c1)-c1c(cnn1CC(=O)N(Cc1ccco1)C1CCCCC1)CO2	–	–	35.5µM	–
COc1ccc2ccccc2c1C(=O)/C=C\c1ccoc1	–	?	11.2µM	–
COc1cc(Cl)c(NC(=O)CN(C)S(=O)(=O)c2ccc3c(c2)CCCC(=O)N3)c(OC)c1	–	–	–	–
Cn1c(=O)c2c(nc(CN3CCc4ccccc4C3)n2Cc2cccc(Cl)c2)n(C)c1=O	?	–	20µM	–
SMILES	FUS suppressor	aSyn yeast inh	TDP-43 yeast inh	Abeta yeast res
CC1=C2NC(N)=[N+](Cc3ccccc3)CC2n2c(=O)n(-c3ccccc3)c(=O)n2C1 (stereo unspecified)	–	·	·	·
C=CCc1ccccc1OCC(=O)N/N=C/c1ccc(OC(C)=O)cc1OC(C)=O	–	13µM	–	–
C[C@H]1[C@@H](OC(=O)NCc2cccs2)CC[C@@]23CCCN2C(=O)CCC[C@@H]13	–	·	·	·
COc1ccccc1CNC(=O)N1CCC(c2nc3ccc(Cl)cc3[nH]2)CC1	–	·	·	·
COC(=O)c1ccc2nc(-c3cccc(Cl)c3)c(Cc3ccccc3OC)n2c1	–	–	35µM	–
CN(Cc1ccccc1)C(=O)CSc1c2c(nc3ccc(Cl)cc13)CCCC2	?	·	20µM	–
CCCOc1ccc(C2=NC(c3ccc(F)cc3)=Nc3ccc(OC)cc3N2)cc1	?	·	–	–
CCc1ccc(NC(=O)CCCn2nc(CC)n3c(cc4occc43)c2=O)cc1	–	–	–	–
O=C(Cn1c(-c2cncs2)nc2ccccc21)NCc1cccs1	–	·	·	·
O=S(=O)(c1ccc2c(c1)CCCC2)N1CCN(c2nc(-c3ccccc3)nc3ccccc23)CC1	·	–	·	·
Cc1cccc(N2CCN(C(=O)c3cccs3)CC2)c1C	–	–	5.6µM	–
Cc1cc(C)c(C(=O)N2CCCC(Nc3ccc(F)cc3)C2)o1 (stereo unspecified)	–	–	–	–
COc1ccc2cc(C(=O)NCc3ccc4c(c3)CCN4C(=O)c3ccc(C)cc3)[nH]c2c1	–	·	–	–
O=C(Nc1ccccc1)OCCc1ccccc1	–	–	35.5µM	–
N/C(=N\OC(=O)/C=C/c1ccccc1)c1ccc(Cl)cc1	–	–	?	–
Nc1[nH]c2ccccc2c1C(=O)NC1CC1	–	·	·	·
Nc1cc(-c2ccc(Br)cc2)nn1Cc1ccccc1	–	–	20µM	?
O=C(NC1CCCCN(Cc2cccc(F)c2)C1=O)c1ccc(-c2ccccc2)cc1 (stereo unspecified)	–	·	·	·
Cc1nc(-c2ccccc2Cl)sc1C(=O)/C=C/N(C)C	–	–	32µM	–
COc1ccc(CNc2oc(COc3cccc(C)c3)nc2C#N)cc1	–	·	22.4µM	–
NCCCNc1ccc(Br)cn1	·	–	·	·
C=CCn1c(NC(=O)c2ccccc2)nc2ccccc21	–	–	18µM	–
CC(=O)N(C)c1ccc(C=C2C=Cc3ccccc32)cc1	·	–	14.1µM	–
Cc1cc(OCc2cc(C(=O)N(C)CCc3cnn(C)c3)no2)cc(C)c1Cl	–	–	–	–
CC(=O)C1=CCC(c2ccc(Cl)cc2)N(S(=O)(=O)c2ccccc2)C1 (stereo unspecified)	–	?	14.1µM	–
SMILES	FUS suppressor	aSyn yeast inh	TDP-43 yeast inh	Abeta yeast res
COC(=O)c1ccc2nc(-c3ccco3)c(Cc3cccc(F)c3)n2c1	–	?	14µM	–
CCc1ccc2oc(-c3cc(N=Cc4cccc(OC)c4O)ccc3O)nc2c1	–	–	15.8µM	–
Cc1[nH]c2ccccc2c1C1(O)C(=O)N(Cc2ccccc2)c2ccc(Cl)cc21 (stereo unspecified)	–	·	–	–
CN(C)S(=O)(=O)Oc1ccsc1C(=O)Nc1ccc(C(F)(F)F)cc1	–	–	–	?
Cc1ccc(CNc2nccn(-c3cc(C)cc(C)c3)c2=O)cc1	–	·	?	–
CCOC(=O)c1cccc(NC(=O)CN(C)S(=O)(=O)c2ccc(Cl)s2)c1	–	·	·	·
COc1ccc([N+](=O)[O-])cc1NC(=O)CSCc1ccc(Br)cc1	–	–	13µM	–
COc1cc(-c2coc3c(C(=O)NCc4ccccc4)cccc23)ccc1O	?	–	12.6µM	–
O=[N+]([O-])c1ccc(N/N=C2\CC3CC=CC23)c([N+](=O)[O-])c1 (stereo unspecified)	–	–	35.5µM	–
CCN(C(=O)C1CCCN(c2ncnc3c2nc2n3CCCCC2)C1)c1cccc(Cl)c1 (stereo unspecified)	?	–	25.1µM	–
O=C1CCCc2c1[nH]c1ccccc21	–	–	–	–
Cc1ccc(Cl)cc1N1CCN(C(=O)c2noc3c2CCCC3)CC1	–	·	22µM	–
COCc1c(C(=O)NCC2COc3ccccc3O2)oc2ccccc12 (stereo unspecified)	–	–	32µM	–
C#CCOCCOCCOCCNc1nc(N2CCN(C(=O)CCCCCCCCCCNC(=O)[C@@H](CCC(=O)O)n3cc(CCCCCN)nn3)CC2)nc(N2CCN(C(=O)CCCCCCCCCCNC(=O)[C@H]([C@@H](C)CC)n3cc(CCCCCN)nn3)CC2)n1	?	–	–	–
CC(C)(C)C(=O)Nc1nnc(SCc2ccc(F)cc2)s1	–	·	18µM	?
O=C(Oc1cc(Cl)ccc1Cl)c1ccc(N2CCOCC2)c([N+](=O)[O-])c1	–	–	?	5.62µM
